These results are taken from publication PMC7862700, “An all-to-all approach to the identification of sequence-specific readers for epigenetic DNA modifications on cytosine”.

Holding throughout (assay): DAPPL (digital affinity profiling via proximity ligation, sequencing); 10 mM Tris-HCl pH 7.5, 50 mM NaCl, 1 mM DTT, 4% glycerol, room temperature, 30 min; GST-TFs on glutathione beads, 16-mer random dsDNA library, 0.1% formaldehyde crosslink after washing; high values mean tight binding
Common to all, as to settings: protein: recombinant; tags: N-terminal GST; dsDNA, one strand shown

In experiment [1] the target is T1, ERF (Homo sapiens, UniProt P50548 1-548).
T1 sequence: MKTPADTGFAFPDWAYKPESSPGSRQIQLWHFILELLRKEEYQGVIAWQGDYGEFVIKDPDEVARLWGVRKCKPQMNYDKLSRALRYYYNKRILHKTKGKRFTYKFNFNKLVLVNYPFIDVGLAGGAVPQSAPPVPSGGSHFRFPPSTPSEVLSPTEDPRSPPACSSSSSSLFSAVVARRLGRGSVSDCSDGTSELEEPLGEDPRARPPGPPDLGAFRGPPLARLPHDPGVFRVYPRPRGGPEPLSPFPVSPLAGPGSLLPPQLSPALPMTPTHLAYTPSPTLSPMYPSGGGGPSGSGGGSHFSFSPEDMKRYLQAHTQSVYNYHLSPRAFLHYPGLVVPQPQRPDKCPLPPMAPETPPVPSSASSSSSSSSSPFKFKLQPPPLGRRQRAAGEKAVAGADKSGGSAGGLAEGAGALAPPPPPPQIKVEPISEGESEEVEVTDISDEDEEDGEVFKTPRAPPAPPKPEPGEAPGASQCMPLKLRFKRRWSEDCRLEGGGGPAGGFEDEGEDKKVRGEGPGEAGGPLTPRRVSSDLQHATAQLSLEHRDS
In outline:
(§1)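 Beads coated with glutathione captured GST-fused human transcription factors that had been expressed in yeast, and the factors were then given DNA barcodes and pooled with a tag-only sample. The pools were incubated with 200 nmole of a random double-stranded 16-mer DNA library in Tris/NaCl/DTT/glycerol buffer for 30 min at room temperature, washed, crosslinked with 0.1% formaldehyde and proximity-ligated with BsaI/T4 ligase at 37 °C for 1 h. PCR amplification and Illumina NextSeq500 sequencing came last. Binding signal is each hexamer's read frequency for a factor divided by its frequency for the tag-only sample.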

Experiment [2] has as its target T2, ETV3L (Homo sapiens, UniProt Q6ZN32 1-361).
T2 sequence: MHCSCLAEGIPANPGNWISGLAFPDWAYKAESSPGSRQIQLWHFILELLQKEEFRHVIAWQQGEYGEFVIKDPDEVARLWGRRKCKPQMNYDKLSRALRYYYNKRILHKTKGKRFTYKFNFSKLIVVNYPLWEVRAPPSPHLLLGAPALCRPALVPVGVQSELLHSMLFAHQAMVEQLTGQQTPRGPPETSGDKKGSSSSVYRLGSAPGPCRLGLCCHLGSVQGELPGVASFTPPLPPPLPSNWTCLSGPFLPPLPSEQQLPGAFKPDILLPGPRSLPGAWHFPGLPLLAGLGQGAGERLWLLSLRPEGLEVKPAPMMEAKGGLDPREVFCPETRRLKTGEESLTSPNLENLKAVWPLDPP
The gist of the method:
as §1

The target in experiment [3] is T3, ETS2 (Homo sapiens, UniProt P15036 1-469).
T3 sequence: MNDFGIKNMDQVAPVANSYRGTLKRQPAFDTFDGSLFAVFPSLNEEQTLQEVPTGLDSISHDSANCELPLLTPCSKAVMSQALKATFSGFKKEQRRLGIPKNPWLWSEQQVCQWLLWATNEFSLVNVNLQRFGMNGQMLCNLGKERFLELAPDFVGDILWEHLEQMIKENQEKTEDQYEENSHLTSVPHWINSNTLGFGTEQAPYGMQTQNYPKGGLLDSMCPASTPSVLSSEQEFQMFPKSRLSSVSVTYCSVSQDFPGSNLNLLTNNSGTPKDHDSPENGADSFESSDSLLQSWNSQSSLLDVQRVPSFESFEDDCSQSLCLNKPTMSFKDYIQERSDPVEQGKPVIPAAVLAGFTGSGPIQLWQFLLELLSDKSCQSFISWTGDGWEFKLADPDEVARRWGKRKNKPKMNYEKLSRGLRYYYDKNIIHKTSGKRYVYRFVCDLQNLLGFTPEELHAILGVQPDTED
The gist of the method:
as §1

The target in experiment [4] is T4, SPDEF (Homo sapiens, UniProt O95238 1-335).
T4 sequence: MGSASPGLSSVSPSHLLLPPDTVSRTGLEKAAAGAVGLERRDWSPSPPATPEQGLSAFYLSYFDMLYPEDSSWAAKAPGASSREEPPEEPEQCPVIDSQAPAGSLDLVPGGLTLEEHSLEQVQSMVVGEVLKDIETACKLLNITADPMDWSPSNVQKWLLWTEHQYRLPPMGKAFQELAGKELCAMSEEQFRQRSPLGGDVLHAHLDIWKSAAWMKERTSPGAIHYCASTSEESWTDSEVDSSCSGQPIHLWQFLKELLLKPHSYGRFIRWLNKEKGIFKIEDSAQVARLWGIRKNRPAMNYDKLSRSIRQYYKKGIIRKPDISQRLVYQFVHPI
In outline:
as §1

Experiment [5] deals with T5, ETV7 (Homo sapiens, UniProt Q9Y603 1-341).
T5 sequence: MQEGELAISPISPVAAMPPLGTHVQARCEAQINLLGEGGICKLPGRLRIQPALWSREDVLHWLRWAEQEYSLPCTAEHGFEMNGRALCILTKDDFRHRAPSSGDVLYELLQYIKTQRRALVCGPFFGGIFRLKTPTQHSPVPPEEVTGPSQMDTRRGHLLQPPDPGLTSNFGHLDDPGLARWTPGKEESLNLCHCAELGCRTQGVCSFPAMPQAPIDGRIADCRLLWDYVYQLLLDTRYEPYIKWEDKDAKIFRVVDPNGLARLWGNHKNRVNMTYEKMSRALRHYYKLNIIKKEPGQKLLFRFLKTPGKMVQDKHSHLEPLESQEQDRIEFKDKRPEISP
In outline:
as §1

Experiment [6] addresses T6, ELF5 (Homo sapiens, UniProt Q9UKW6-2 1-255).
T6 sequence: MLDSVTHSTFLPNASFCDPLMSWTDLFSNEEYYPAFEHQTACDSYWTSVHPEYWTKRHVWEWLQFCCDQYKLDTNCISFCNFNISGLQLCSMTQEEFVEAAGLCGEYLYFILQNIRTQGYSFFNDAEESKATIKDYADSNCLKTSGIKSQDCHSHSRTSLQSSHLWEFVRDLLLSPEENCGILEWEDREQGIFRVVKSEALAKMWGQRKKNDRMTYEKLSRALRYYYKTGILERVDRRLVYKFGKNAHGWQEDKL
The gist of the method: as §1

The target in experiment [7] is T7, ETV3 (Homo sapiens, UniProt P41162-2 1-143).
T7 sequence: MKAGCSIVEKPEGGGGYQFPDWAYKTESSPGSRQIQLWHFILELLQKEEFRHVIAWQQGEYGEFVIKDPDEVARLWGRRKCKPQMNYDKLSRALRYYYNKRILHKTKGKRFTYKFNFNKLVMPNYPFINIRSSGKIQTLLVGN
In outline: as §1

Experiment [8] concerns the target ETV6 (Homo sapiens, UniProt P41212 1-452). In outline: as §1

Sequence of ETV6 (P41212 whole entry): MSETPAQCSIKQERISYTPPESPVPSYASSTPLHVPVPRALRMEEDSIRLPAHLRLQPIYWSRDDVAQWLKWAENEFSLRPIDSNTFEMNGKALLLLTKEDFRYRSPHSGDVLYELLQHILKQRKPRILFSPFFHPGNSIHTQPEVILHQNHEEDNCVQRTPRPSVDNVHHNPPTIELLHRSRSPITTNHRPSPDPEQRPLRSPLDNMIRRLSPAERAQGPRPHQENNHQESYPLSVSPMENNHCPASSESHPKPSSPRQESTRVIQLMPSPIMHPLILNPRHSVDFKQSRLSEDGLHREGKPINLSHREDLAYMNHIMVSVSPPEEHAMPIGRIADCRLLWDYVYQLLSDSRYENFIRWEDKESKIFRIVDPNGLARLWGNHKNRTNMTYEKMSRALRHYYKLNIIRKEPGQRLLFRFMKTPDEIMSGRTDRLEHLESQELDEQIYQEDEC

In the case of ATACAC, the binding signal in experiment [1] is 1.32 fold enrichment (6-mer frequency, TF over GST control); in experiment [2], 1.18 fold enrichment (6-mer frequency, TF over GST control); in experiment [3], 1.16 fold enrichment (6-mer frequency, TF over GST control); in experiment [4], 1.28 fold enrichment (6-mer frequency, TF over GST control); in experiment [5], 1.21 fold enrichment (6-mer frequency, TF over GST control); in experiment [6] it was 1.15 fold enrichment (6-mer frequency, TF over GST control). Moreover, the binding signal in experiment [7] is 1.17 fold enrichment (6-mer frequency, TF over GST control); in experiment [8], 1.12 fold enrichment (6-mer frequency, TF over GST control).

In the case of TAATAT, the binding signal was 1.35 fold enrichment (6-mer frequency, TF over GST control) in experiment [1]; 1.34 fold enrichment (6-mer frequency, TF over GST control) in experiment [2]; 1.24 fold enrichment (6-mer frequency, TF over GST control) in experiment [3]; 1.23 fold enrichment (6-mer frequency, TF over GST control) in experiment [4]; 1.35 fold enrichment (6-mer frequency, TF over GST control) in experiment [5]; 1.22 fold enrichment (6-mer frequency, TF over GST control) in experiment [6]. Besides, the binding signal in experiment [7] is 1.23 fold enrichment (6-mer frequency, TF over GST control); in experiment [8] it was 1.23 fold enrichment (6-mer frequency, TF over GST control).

For ATTCCG, the binding signal was 1.58 fold enrichment (6-mer frequency, TF over GST control) in experiment [1]; 1.74 fold enrichment (6-mer frequency, TF over GST control) in experiment [2]; 1.78 fold enrichment (6-mer frequency, TF over GST control) in experiment [3]; 1.85 fold enrichment (6-mer frequency, TF over GST control) in experiment [4]; 1.62 fold enrichment (6-mer frequency, TF over GST control) in experiment [5]; 2.17 fold enrichment (6-mer frequency, TF over GST control) in experiment [6]. Further, the binding signal in experiment [7] is 1.89 fold enrichment (6-mer frequency, TF over GST control); in experiment [8], 1.78 fold enrichment (6-mer frequency, TF over GST control).

With TAAGAA, the binding signal was 1.11 fold enrichment (6-mer frequency, TF over GST control) in experiment [1]; 1.09 fold enrichment (6-mer frequency, TF over GST control) in experiment [2]; 1.03 fold enrichment (6-mer frequency, TF over GST control) in experiment [3]; 1.06 fold enrichment (6-mer frequency, TF over GST control) in experiment [4]; 1.12 fold enrichment (6-mer frequency, TF over GST control) in experiment [5]; 1.03 fold enrichment (6-mer frequency, TF over GST control) in experiment [6]. The binding signal in experiment [7] was 1.07 fold enrichment (6-mer frequency, TF over GST control); in experiment [8], 1.08 fold enrichment (6-mer frequency, TF over GST control).

With TAGATG, the binding signal in experiment [1] was 1.54 fold enrichment (6-mer frequency, TF over GST control); in experiment [2], 1.36 fold enrichment (6-mer frequency, TF over GST control); in experiment [3], 1.3 fold enrichment (6-mer frequency, TF over GST control); in experiment [4], 1.35 fold enrichment (6-mer frequency, TF over GST control); in experiment [5], 1.33 fold enrichment (6-mer frequency, TF over GST control); in experiment [6], 1.27 fold enrichment (6-mer frequency, TF over GST control). Besides, the binding signal in experiment [7] is 1.22 fold enrichment (6-mer frequency, TF over GST control); in experiment [8] it was 1.24 fold enrichment (6-mer frequency, TF over GST control).

For CTATAC, the binding signal in experiment [1] was 1.21 fold enrichment (6-mer frequency, TF over GST control); in experiment [2], 1.19 fold enrichment (6-mer frequency, TF over GST control); in experiment [3], 1.28 fold enrichment (6-mer frequency, TF over GST control); in experiment [4] it was 1.39 fold enrichment (6-mer frequency, TF over GST control); in experiment [5], 1.19 fold enrichment (6-mer frequency, TF over GST control); in experiment [6] it was 1.26 fold enrichment (6-mer frequency, TF over GST control). Besides, the binding signal in experiment [7] was 1.24 fold enrichment (6-mer frequency, TF over GST control); in experiment [8] it was 1.28 fold enrichment (6-mer frequency, TF over GST control).
